According to the OligoGym collection:

Target: KIR2DL5B
Experiment: pooled miR-30 sensor sort-seq; sequence = guide strand
Details: shRNA
Also: reference of the scale not given here.

Row | Sequence | sensor-assay potency score (higher = more potent)
1 | TACATGTCAAATGAGCTCCTGG | -0.149
2 | TTGAAGAGTTTCCTGTGACAGA | -0.517
3 | TACATGGGAGCTAGCAACCCGG | -1.49
4 | TTGTACAGACTGAAGATGGTAA | -0.188

Target: KLC3
Experiment: as above
Details: shRNA

Row | Sequence | sensor-assay potency score (higher = more potent)
5 | TTGAGTGACATGGCTCTCTTCA | -0.297
6 | TTGATACTTGTTCTGTTTCAGG | -0.751
7 | TTCTTTGTACTTGTTCTGGTCC | -0.164
8 | TTCTTTGTACAGCTCTTCCGCT | -0.475
9 | ATCTTGGAGAGTGAGCTGCTGC | -1.26
10 | TTGGAGAGTGAGCTGCTGCGGC | -0.586
11 | TTGTACAGCTCTTCCGCTTGTT | 0.24
12 | TCTTTGTACAGCTCTTCCGCTT | -0.542
13 | TTGTACTTGTTCTGGTCCCGGT | -0.388
14 | TTTGTACTTGTTCTGGTCCCGG | -0.559
15 | TTCTGTTTCAGGTAGGCTGAGG | -0.432
16 | TTTCTTTGTACAGCTCTTCCGC | -0.28

Target: KLF14
Experiment: as above
Details: shRNA

Row | Sequence | sensor-assay potency score (higher = more potent)
17 | TTGGTCAGGTGGTCGCTCCGGG | -0.324
18 | TTGAGGTGCGACGACTTGTAAT | -1.63
19 | ATATCTGGATGATAGGTTGGGT | -0.162
20 | TAAACTTCTTGTCGCAGTCGAG | -0.734
21 | TACTCGATCATATCTGGATGAT | -0.368
22 | TTGTAATAGGCTTTGGTGCAGC | -0.333
23 | TCGCAGTCGAGCCAGTCGCAGG | -1.84
24 | TTCTTGTCGCAGTCGAGCCAGT | -1.02
25 | TATCTGGATGATAGGTTGGGTG | -1.33
26 | AAACTTCTTGTCGCAGTCGAGC | -1.65
27 | ATAGGCTTTGGTGCAGCCCGGG | -0.764
28 | TAGGCTTTGGTGCAGCCCGGGA | -1.12

Target: KLF15
Experiment: as above
Details: shRNA

Row | Sequence | sensor-assay potency score (higher = more potent)
29 | TAGCACTAAAGTTCTGGCCTTG | -0.309
30 | TTTGGTGTACATCTTGCTGCAG | 0.126
31 | TCTCGCACACAGGACACTGGTA | -0.647
32 | TAAACCTGTCAAAACAAGCTAG | -0.421
33 | TAACATTGCCATGTCCCTCTGG | 0.313
34 | AAACTCTTCAATCTCCTCCAGG | -0.475
35 | TATTTTATGTGGATGGACCTAT | 0.313
36 | TGGATCTGCAGCAACACTGGGA | -0.384
37 | TTAAATTTCAAATTTACACAAA | -0.919
38 | TATCTAGTTCTCTCACACCCAG | -0.809
39 | TATATTTTTATGAAGGACCAAA | -0.999
40 | TTGGTGTACATCTTGCTGCAGC | -0.584
